Results published in PubChem BioAssay.
Values without a mark were called inactive. The source made the active and inactive calls. Cut-off read from the data, not from the text of the source, unless noted: active = inhibition above about 25%; inactive = the rest.

Key:
[1] = target: Nuclear receptor coactivator 1 (Homo sapiens) (UniProt Q15788); assay: NCOA1 GAL4-fusion reporter inhibition – cell-based, luminescence, quadruplicate, confirmation (AID 588820;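 active = mean inhibition above 46.68%, the untreated control wells mean plus 3 SD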;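 note: 0% = DMSO wells and 100% = gossypol 36 µM treated wells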); settings: HEK293 GAL4-SRC1 luciferase reporter, at 3.6 µM, stronger effect = higher value
[2] = repression of VP16-driven luciferase reporter – cell-based, luminescence, high throughput, counter-screen for SRC1 inhibitor project (AID 588824); settings: cell-based VP16 transactivation luciferase luminescence; at 3.6 µM; stronger effect = higher value

Nuclear receptor coactivator 1 (Homo sapiens), sequence (Q15788 whole entry, looked up, the tested form may be a part): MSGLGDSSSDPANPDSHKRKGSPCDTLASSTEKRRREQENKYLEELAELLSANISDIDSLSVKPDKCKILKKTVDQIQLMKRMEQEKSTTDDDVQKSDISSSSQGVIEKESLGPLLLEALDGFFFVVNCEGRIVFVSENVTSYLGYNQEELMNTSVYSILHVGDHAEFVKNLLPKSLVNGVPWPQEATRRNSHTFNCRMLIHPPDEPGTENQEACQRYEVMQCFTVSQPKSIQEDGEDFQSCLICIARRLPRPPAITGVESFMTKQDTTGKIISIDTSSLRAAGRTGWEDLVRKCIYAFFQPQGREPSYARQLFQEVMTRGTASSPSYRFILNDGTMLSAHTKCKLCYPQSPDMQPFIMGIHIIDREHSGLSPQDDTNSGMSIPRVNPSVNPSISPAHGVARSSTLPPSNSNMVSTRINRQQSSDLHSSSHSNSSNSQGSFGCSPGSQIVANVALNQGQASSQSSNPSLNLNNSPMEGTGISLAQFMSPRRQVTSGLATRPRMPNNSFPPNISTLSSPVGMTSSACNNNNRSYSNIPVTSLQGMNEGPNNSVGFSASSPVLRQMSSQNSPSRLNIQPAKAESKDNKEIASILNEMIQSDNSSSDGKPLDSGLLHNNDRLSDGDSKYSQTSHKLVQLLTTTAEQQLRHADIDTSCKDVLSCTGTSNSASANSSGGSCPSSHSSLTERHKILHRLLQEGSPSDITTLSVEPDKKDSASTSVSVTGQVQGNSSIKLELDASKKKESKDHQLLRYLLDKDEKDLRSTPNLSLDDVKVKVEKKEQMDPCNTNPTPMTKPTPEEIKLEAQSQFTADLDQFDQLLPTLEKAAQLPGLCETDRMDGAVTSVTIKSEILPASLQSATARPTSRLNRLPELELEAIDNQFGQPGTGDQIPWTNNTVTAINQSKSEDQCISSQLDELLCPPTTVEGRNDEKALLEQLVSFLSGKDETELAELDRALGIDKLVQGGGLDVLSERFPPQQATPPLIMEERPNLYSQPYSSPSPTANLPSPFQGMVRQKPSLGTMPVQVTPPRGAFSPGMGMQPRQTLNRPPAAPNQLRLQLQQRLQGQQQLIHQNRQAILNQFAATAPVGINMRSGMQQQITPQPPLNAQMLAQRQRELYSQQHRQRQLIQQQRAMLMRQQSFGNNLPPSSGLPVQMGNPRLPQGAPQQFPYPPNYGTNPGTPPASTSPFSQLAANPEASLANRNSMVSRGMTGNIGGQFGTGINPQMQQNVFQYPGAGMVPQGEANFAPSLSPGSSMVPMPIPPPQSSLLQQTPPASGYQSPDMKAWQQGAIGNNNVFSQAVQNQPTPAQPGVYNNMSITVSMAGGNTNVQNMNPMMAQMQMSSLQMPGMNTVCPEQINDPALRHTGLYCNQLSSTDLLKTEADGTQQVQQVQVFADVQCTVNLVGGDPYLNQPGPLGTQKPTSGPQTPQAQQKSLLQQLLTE

Structure (SMILES)	inhibition [1] [%]	inhibition [2]
CSCCC(NC(=O)c1ccco1)C(=O)OCC(=O)N(Cc1ccccc1)C(C)(C)C (stereo unspecified)	-15.8	-3.79%
CN(C)C(=O)c1ccc(-c2n[nH]c(=O)c3ccccc23)cc1	34.3	18.3%
CC1CN(c2nc3ccccc3nc2SCC(=O)Nc2cccc(C(F)(F)F)c2)CC(C)O1 (stereo unspecified)	-15.1	5.85%
Cc1[nH]nc2ncc(C(=O)c3cc(F)ccc3O)cc12	18.4	16.1%
CC1CC(C)CN(c2ncnc3c2cnn3-c2ccc(Cl)cc2)C1 (stereo unspecified)	-96.6	-50.9%
CCC(CC)C(=O)N(C)c1c(C)nc2c(OCc3ccc(OC(F)F)cc3)cccn12	-18.2	5.06%
COc1cccc(CNC(=O)C2CCCN(S(C)(=O)=O)C2)c1 (stereo unspecified)	-0.5	8.47%
CCOc1ccccc1N1CCN(CC(=O)NC(C)c2ccccc2)CC1 (stereo unspecified)	-9.98	0.65%
CCOP(=O)(OCC)C(NC(=O)c1cccs1)c1ccccc1 (stereo unspecified)	-44.8	-3.21%
CN(C(=O)c1cccc(NC(=O)Cc2ccc(NC(=O)C3CCCN(C(=O)CCc4ccccc4)C3)cc2)c1)C1CCCC1 (stereo unspecified)	-3.52	19.6%
CN(C)c1ccncc1C(=O)Nc1ccc(F)cc1F	-3.76	-9.03%
Oc1c(C(Nc2nc3ccccc3s2)c2ccco2)ccc2cccnc12 (stereo unspecified)	28.4	29.8% (active)
COc1ccc(-c2csc(N3CCN(c4cc(C)nc5ccccc45)CC3)n2)cc1OC	-18	20.4%
O=C(CSc1ccccc1)Nc1nnc(-c2ccco2)o1	1.78	-4.61%
Cc1csc2ncnc(NCCc3ccccn3)c12	-2.8	21.8%
Cc1ccccc1C(OCC(O)CN1CCN(CCO)CC1)c1ccccc1 (stereo unspecified)	-13.1	3.65%
O=C(COc1ccc(S(=O)(=O)Nc2ccccc2)cc1)NCc1ccncc1	-7.07	2.08%

Structure (SMILES)	inhibition [1] [%]	inhibition [2]
Cc1ccc(S(=O)(=O)NCCC2=CCCCC2)cc1	-5.59	7%
Cc1c(C(=O)N/N=C/C(C)C)[nH]c2ccc([N+](=O)[O-])cc12	17.2	14.8%
NS(=O)(=O)c1ccc(NC(=O)CCCCC(=O)Nc2ccc(S(N)(=O)=O)cc2)cc1	-1.93	-4.87%
CC1(C(=O)NS(=O)(=O)Cc2cccc(Cl)c2)CCN1C(=O)Cc1ccc(-c2ccccc2)cc1 (stereo unspecified)	-5.52	-14.3%
CC(O)c1nc2cc([N+](=O)[O-])ccc2n1Cc1ccccc1 (stereo unspecified)	-1.46	-6.35%
NS(=O)(=O)c1ccc(NC(=O)c2cccc3cc4ccccc4nc23)cc1	-13.3	9.91%
CC(C)(C)c1ccc(-c2cc(-c3ccccc3O)[nH]n2)cc1	-42.5	-28.4%
CCOC(=O)Cc1csc(SCC(=O)c2c(N)n(CC(C)C)c(=O)n(C)c2=O)n1	-7.3	26.3% (active)
CCOC(=O)N1CCN(CC(=O)Nc2ccc(F)c(F)c2)CC1	-18.7	-4%
CN(Cc1ccc(F)cc1)C(=O)c1cccc(S(=O)(=O)N2CCN(c3ccccc3)CC2)c1	-0.46	15%
CCCCc1ccc(NC(=O)c2ccc(N(C)S(C)(=O)=O)cc2)cc1	-25.4	31.3% (active)
CSc1ccc(CN2CCN(C(=O)CC(C)C)CC2)cc1	-3.21	-2.54%
CCOc1ccc(OCCC(=O)OCC(=O)NNC(=O)c2ccccc2)cc1	-5.67	-3.09%
CO/N=C/C(c1ccc(Cl)nc1)S(=O)(=O)c1ccccc1 (stereo unspecified)	-12.5	-1.73%
CCN(CC)c1ccc(NC(=O)CSc2n[nH]c(-c3ccco3)n2)cc1	-8.8	-1.86%
O=C(CCn1cnc(-c2ccccc2)c1-c1ccccc1)N/N=C/c1ccccc1O	18.6	11.4%
